Mtb MbtI inh = MbtI salicylate synthase inhibitors, primary screen, biochemical, fluorescence intensity; P9WFX0; purified MbtI enzyme, fluorescence intensity read-out; inhibition, % (no concentration beside the values); 0.89% of 100,000 active; AID 493033, 2011; in the data active = inhibition mostly above about 56%, no sharp cut-off; inactive = mostly below about 77%
MenB inh = M. tuberculosis MenB inhibitors, primary screen, biochemical, absorbance | 1,4-dihydroxy-2-naphthoyl-CoA synthase (Mycobacterium tuberculosis (strain ATCC 25618 / … | MenB enzyme assay, absorbance read-out | inhibition, % (test concentration not listed) | 0.43% of 100,000 active; in the data active = inhibition above about 21%, passing the limit was not always enough
AID504770 = growth inhibition of E. coli YBA685, primary screen, V. cholerae RctB inhibitors; E. coli YBA685 rctB-dependent plasmid, OD600 growth, 3 h; active compounds read low; z-score (concentration not given with the values); 0.27% of 130,000 active; in the data active = z-score below about -2, passing the limit was not always enough
PV pol inh = poliovirus RdRp elongation inhibitors, primary screen, biochemical, fluorescence polarization, total intensity. Genome polyprotein (Poliovirus type 1 (strain Mahoney)), P03300. poliovirus polymerase elongation; active compounds read low. % elongation, % (compound at 16.7 µg/mL). 0.66% of 150,000 active; in the data active = % elongation below about 90%
Target sequence (P03300 1749-2209 limits assumed): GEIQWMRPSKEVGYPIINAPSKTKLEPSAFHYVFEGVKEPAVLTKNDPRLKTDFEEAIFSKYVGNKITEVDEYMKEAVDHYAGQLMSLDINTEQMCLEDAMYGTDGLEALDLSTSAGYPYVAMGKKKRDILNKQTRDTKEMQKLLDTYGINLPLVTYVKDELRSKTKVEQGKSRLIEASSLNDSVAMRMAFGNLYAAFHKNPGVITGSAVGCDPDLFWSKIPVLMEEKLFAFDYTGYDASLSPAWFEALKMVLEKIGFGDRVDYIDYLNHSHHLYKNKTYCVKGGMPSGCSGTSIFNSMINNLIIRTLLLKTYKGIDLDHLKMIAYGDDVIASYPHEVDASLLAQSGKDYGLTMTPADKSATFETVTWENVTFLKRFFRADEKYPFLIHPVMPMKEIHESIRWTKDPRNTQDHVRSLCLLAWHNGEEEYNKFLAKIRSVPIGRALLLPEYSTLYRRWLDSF
* marks the source's active call; other numbers are inactive results. Most compounds without a hit are left out; they make up all but 1.4% or so of the library.

Screening CN(C)[C@@H]1C(=O)C(C(N)=O)=C(O)[C@@]2(O)C(=O)C3=C(O)c4c(O)cccc4[C@@](C)(O)[C@H]3[C@H](O)[C@@H]12 returned Mtb MbtI inh -12, MenB inh -27, AID504770 -3.9* and PV pol inh 100.
For Cc1ccc2oc(=O)n(CC(=O)c3ccc(F)cc3)c2c1 the results were AID504770 0.25.
Cc1c(C2=CCN(S(=O)(=O)Cc3ccccc3)CC2)c2ccccc2n1CC(=O)N1CCCC1 was read as Mtb MbtI inh 10, MenB inh -21, AID504770 -0.45 and PV pol inh 101.
Screening CCOC(=O)C1CCN(c2cc(NCC(=O)O)c3c4c(onc24)-c2ccccc2C3=O)CC1 returned AID504770 1.8.
`COc1cccc(C(=O)CC#N)c1` gave Mtb MbtI inh -8, MenB inh 0, AID504770 -0.65 and PV pol inh 104.
Screening C/C(Cc1nc2ccccc2[nH]1)=N/NC(=O)c1ccccc1 returned Mtb MbtI inh -13, MenB inh -134, AID504770 1.9 and PV pol inh 104.
For NC(=O)c1c(N)sc2c1CCCCC2 the results were Mtb MbtI inh 32, MenB inh -36, AID504770 -1.3 and PV pol inh 78*.
Nc1ccc(N2CCOCC2)c2nonc12 was read as Mtb MbtI inh 18, MenB inh -140, AID504770 0 and PV pol inh 85*.
For COc1cc(C(=O)Sc2ccc(Cl)cc2)cc(OC)c1OC the results were MenB inh -28, AID504770 2.7 and PV pol inh 84*.
COC(=O)CN1C(=O)Cc2ccccc2C1=O was read as AID504770 -0.2.
Screening Clc1ccc(Nc2nnns2)cc1 returned Mtb MbtI inh 59*, MenB inh -3, AID504770 -1.3 and PV pol inh 98.
CSc1ncc(/C=C2/C(=O)NC(=O)N(C3CCCCC3)C2=O)cn1 was read as Mtb MbtI inh 71*, MenB inh -38, AID504770 -0.3 and PV pol inh 100.
Screening O=C(CC1(c2ccc(Cl)cc2)C(=O)c2ccccc2C1=O)N1CCOCC1 returned Mtb MbtI inh -8, MenB inh -35, AID504770 -0.95 and PV pol inh 104.
CCS(=O)c1ccccc1C(=O)NCc1ccc(C)cc1 (stereo not drawn) was read as Mtb MbtI inh 100*, MenB inh -28, AID504770 -0.75 and PV pol inh 100.
For O=C1C=CC(=O)C(Sc2nnnn2-c2ccccc2)=C1 the results were Mtb MbtI inh 102*, MenB inh -3, AID504770 -0.7 and PV pol inh 99.
`Cc1cccc(CS(=O)(=O)Cc2ccc(C(=O)NCCCN3CCC(C)CC3)o2)c1` gave AID504770 -0.7.
For CCOC(=O)CC1=Nn2c(nnc2C2CCCCC2)SC1 the results were Mtb MbtI inh 3, MenB inh -16, AID504770 -0.45 and PV pol inh 105.
`Cc1ccc(-c2nc(N)s[n+]2-c2ccccc2)cc1` gave AID504770 -2.4*.
Cc1nn(-c2ccccc2)c(Cl)c1C1N2CCCN1CC2 (stereo not drawn) was read as Mtb MbtI inh 3, MenB inh 33*, AID504770 1.2 and PV pol inh 102.
`COC(=O)c1sc(NC(=O)COc2ccc(OC)cc2)c(C#N)c1C` gave MenB inh -20, AID504770 -0.5 and PV pol inh 83*.
`CC1Sc2nnc(Cc3ccc(Br)cc3)n2N=C1c1ccc(NS(C)(=O)=O)cc1` (stereo not drawn) gave Mtb MbtI inh 26, MenB inh -30, AID504770 -0.45 and PV pol inh 78*.
Screening CC(=O)Nc1ccccc1N returned MenB inh -16, AID504770 0 and PV pol inh 111.
Screening CC(C)(C)c1nn2cnnc2n(NC(=O)Nc2cccc(Cl)c2)c1=O returned Mtb MbtI inh -4, MenB inh -9, AID504770 -3.5* and PV pol inh 105.
Screening CNc1ccccc1C(=O)OCC(=O)c1ccccc1 returned Mtb MbtI inh -17, MenB inh -16, AID504770 -3.2* and PV pol inh 102.
CCCc1cc(=O)c2c(O)cccc2o1 was read as AID504770 -0.55.

Compound activity (PubChem)
